Assay results from PubChem BioAssay AID488890 (Southern Research Specialized Biocontainment Screening …, 2010).
Screen size: about 320,000 compounds; about 1,300 (0.41%) were called active. About 3% were inconclusive and are not listed. The rule behind the calls is not given here. Only a sample is shown. Entries with a potency or affinity are not part of this list.

Assay: growth inhibition of non-replicating M. tuberculosis (AID 488890);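 note: plate controls were DMSO cells for no effect and high antibiotic wells for full effect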
Details: Mycobacterium tuberculosis non-replicating, at 25 µM, stronger effect = higher value
For `N#Cc1ccc(C23CC4(C2)[C@H](CN(Cc2ccc(C(F)(F)F)cc2)[C@@H]4c2ccccc2)C3c2ccccc2)cc1` (some centres not stated), the inhibition was 19.2%.
`Cc1cc(C)c(NC(=S)N2CCN(c3ccc([N+](=O)[O-])cn3)CC2)cc1C` gave an inhibition of -3%.
Work on `OC/C(Br)=C(\Br)CO` yielded an inhibition of -3.52%.
With `NC(=O)c1ccc(NC(=O)C2COc3ccccc3O2)cc1` (configuration not stated) the inhibition was 1.12%.
With `CC(C)(C)NC(=O)c1ccc(NC(=O)C2COc3ccccc3O2)cc1` (configuration not stated) the inhibition was 45.9%.
Work on `COc1ccc(OC)c(NC(=O)C2COc3ccccc3O2)c1` (configuration not stated) yielded an inhibition of 30.6%.
Compound `COc1ccc(CNC(=O)C2COc3ccccc3O2)cc1` (configuration not stated) has an inhibition of 72.5%.
Work on `CCOC(=O)CN1C(=O)N[C@@H](c2ccccc2)C(C(=O)OC)=C1C` yielded an inhibition of -18.9%.
With `COCc1ccc(C(=O)N2CCCC(N3CCN(c4ccccc4C)CC3)C2)s1` (configuration not stated) the inhibition was 20.7%.
For `O=C1C2C3C=CC(C3)C2C(=O)N1CC1CCCO1` (configuration not stated), the inhibition was -0.04%.
With `NC(=O)CCn1c(C(=O)c2cc(Cl)c(N)c(Cl)c2)c2ccccc2[n+]1[O-]` the inhibition was 7%.
In the case of `O=C(Nc1cccnc1)C1OCCc2ccccc21` (configuration not stated), the inhibition is reported as -3.68%.
In the case of `COCCn1c(SCC(=O)Nc2ccc(S(=O)(=O)N(C)C)cc2)nc2ccccc21`, the inhibition is reported as 0.14%.
In the case of `COc1cccc(NC(=O)CCC2CCN(C(=O)C3CC=CCC3)CC2)c1` (configuration not stated), the inhibition is reported as 6.11%.
With `Cc1nc(-c2cccc(S(=O)(=O)N3CCCCC3)c2)cs1` the inhibition was 3.4%.
`COc1ccccc1NC(=O)c1cc(-c2cc(OC)c(OC)c(OC)c2)nc2ccccc12` showed an inhibition of 1.97%.
For `COc1ccc(N/C(C)=C/C(=O)c2ccccc2)cc1`, the inhibition was 57.9%.
With `C/C(=C\C(=O)c1ccc(Br)cc1)NCc1ccccc1` the inhibition was 52.8%.
For `COc1ccc(/C(O)=C/C(=O)C(=O)NNC(=O)c2ccccc2)cc1`, the inhibition was 22.9%.
`C/C(=C\C(=O)c1ccc(Br)cc1)NNC(=O)c1ccc(O)cc1` gave an inhibition of 67.2%.
For `CCOc1ccc(N2CC(C(=O)NCCCc3ccccc3)CC2=O)cc1` (configuration not stated), the inhibition was 24.1%.
Compound `Cc1cccc(NC(=O)Cn2cnc3sc(C)c(S(=O)(=O)N4CCC(C)CC4)c3c2=O)n1` has an inhibition of 7.28%.
With `CCN1CCN(c2ccc(S(=O)(=O)N3CCOCC3)cc2NC(=O)c2sccc2C)CC1` the inhibition was -12.4%.
For `CC(=O)c1ccc(N2CCN(S(=O)(=O)c3cccc4nonc34)CC2)cc1`, the inhibition was 10.4%.
With `O=C(O)CSc1ccccn1` the inhibition was -10.9%.
`O=C(O)CCSc1ccccn1` showed an inhibition of -2.61%.
Compound `O=C(c1nnc(-c2ccncc2)o1)c1ccccc1Cl` has an inhibition of 72.4%.
In the case of `O=C(c1ccccc1)c1nnc(-c2ccncc2)o1`, the inhibition is reported as 49.9%.
With `O=C(c1cccc(F)c1)N1CCC2(CC1)NCCc1[nH]cnc12` the inhibition was -6.44%.
With `CN(CC(O)COCc1cccs1)C1CCCCC1` (configuration not stated) the inhibition was 4.88%.
Work on `c1ccc(-c2cc3c(ccc4nonc43)nn2)cc1` yielded an inhibition of 21%.
Compound `O=C(O)c1cc(-c2ccccc2)nc2ccccc12` has an inhibition of -4.94%.
